In paper PMC4336329 (PLoS ONE, 2015):
The whole screen tested about 310,000 compounds, of which about 14,000 (4.5%) showed an effect of 50% or more. Effects have a minus sign here. What follows is part of a selection rich in strong results, with near analogues and random picks from the rest.

Target: human ether-à-go-go-related gene (hERG) potassium channel (human, UniProt Q12809)
Experiment: primary screen, population patch clamp on CHO cells stably expressing hERG; higher = less effect of the substance
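Note: peak tail current of the secondary pulse compared with the same well before compound.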

Sequence of human ether-à-go-go-related gene (hERG) potassium channel (Q12809 whole entry, looked up): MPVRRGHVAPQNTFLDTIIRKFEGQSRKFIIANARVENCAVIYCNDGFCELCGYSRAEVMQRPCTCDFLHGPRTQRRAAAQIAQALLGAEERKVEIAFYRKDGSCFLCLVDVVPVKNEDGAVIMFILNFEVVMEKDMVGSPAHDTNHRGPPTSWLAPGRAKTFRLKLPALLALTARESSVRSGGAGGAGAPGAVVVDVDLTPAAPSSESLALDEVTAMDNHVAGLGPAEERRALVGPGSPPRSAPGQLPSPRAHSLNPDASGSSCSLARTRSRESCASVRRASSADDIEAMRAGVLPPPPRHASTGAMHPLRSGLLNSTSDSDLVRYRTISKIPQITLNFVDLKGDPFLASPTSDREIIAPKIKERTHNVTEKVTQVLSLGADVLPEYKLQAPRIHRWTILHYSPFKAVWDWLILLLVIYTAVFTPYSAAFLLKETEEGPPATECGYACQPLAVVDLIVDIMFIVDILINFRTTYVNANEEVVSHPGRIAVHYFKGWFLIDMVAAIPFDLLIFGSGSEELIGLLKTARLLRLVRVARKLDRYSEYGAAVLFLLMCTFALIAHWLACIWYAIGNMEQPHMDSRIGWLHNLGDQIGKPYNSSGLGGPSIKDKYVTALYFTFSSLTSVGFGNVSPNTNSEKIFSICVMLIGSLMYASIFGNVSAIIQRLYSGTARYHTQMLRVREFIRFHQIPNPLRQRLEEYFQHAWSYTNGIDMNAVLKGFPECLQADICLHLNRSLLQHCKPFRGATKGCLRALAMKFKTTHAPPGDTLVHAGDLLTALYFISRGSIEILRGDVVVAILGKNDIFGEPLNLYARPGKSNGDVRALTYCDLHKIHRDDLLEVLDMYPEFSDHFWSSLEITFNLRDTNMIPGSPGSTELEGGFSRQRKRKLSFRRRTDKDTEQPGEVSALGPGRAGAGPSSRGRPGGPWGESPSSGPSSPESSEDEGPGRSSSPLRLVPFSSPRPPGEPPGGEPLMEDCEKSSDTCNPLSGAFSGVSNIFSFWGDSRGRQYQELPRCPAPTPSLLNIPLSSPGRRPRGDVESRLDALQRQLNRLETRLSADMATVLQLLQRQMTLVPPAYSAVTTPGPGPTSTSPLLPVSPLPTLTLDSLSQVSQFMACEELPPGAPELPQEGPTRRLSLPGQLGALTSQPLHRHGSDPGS

Row | Structure (SMILES) | hERG current change (%, negative = inhibition) at 10uM [%]
1 | O=C(CN1C(=O)NC2(CCCCCC2)C1=O)NCCc1ccccc1 | 1.14
2 | Cc1c(-c2ccccc2)c(=O)oc2ccc(O)cc12 | 13.8
3 | CCN1CCN(c2oc(-c3ccc(OC)cc3)nc2C#N)CC1 | -45.6
4 | O=S1(=O)CC2SC(=S)N(c3ccccc3)C2C1 (centres unmarked) | 7.98
5 | CC(C)(C)c1cc(NC(=O)Nc2ccccc2OC(F)(F)F)no1 | 26.4
6 | O=C(c1c[nH]c2ccc(S(=O)(=O)N3CCOCC3)cc2c1=O)N1CCC2(CC1)OCCO2 | 23.7
7 | O=C(NCCCN1CCCCCC1)c1ccc2c(Cl)c3c(nc2c1)CCCC3 | -53
8 | Cc1[nH]c2ccc(OC(F)(F)F)cc2c1CCNCc1cccc([N+](=O)[O-])c1 | -25.4
9 | CN(C)C(=O)/C(=C\c1ccc(-c2cccc([N+](=O)[O-])c2)o1)NC(=O)c1ccccc1 | -47.9
10 | CCCN(CCC)CCCNC(=S)Nc1ccc2nc(N3CCN(C)CC3)cc(C)c2c1 | 8.86
11 | COc1cc(C)c(CN2CC=C(c3ccc(F)cc3)CC2)cc1C | -37.2
12 | CC(C)N(Cc1cn[nH]c1-c1ccc(-c2ccccc2)cc1)Cc1nccn1C | -71.9
13 | Cl.O=C1CSC(c2cn(-c3ccccc3)nc2-c2ccc3c(c2)OCCO3)N1CCN1CCOCC1 (centres unmarked) | -21.2
14 | Cc1cc(S(=O)(=O)N2CCC(N3CCCCC3)CC2)ccc1-n1cnnn1 | -1.17
15 | COc1ccc(C(=O)N/C(=C\c2ccc(OC)c(OC)c2)C(=O)N2CCCCC2)cc1 | 6.11
16 | COc1ccc(C(=O)c2c3ccc(OC)cc3[n+]([O-])n2CCCC(N)=O)cc1 | -34.9
17 | Cc1ccc2nc(-c3ccc(-c4cccc(Cl)c4)cc3)c(NCc3ccccc3)n2c1.O=C(O)C(F)(F)F | -1.52
18 | O=C(Nc1ccc(Cl)cc1)N1CC2CC(C1)c1cccc(=O)n1C2 (centres unmarked) | 4.31
19 | O=C(OC1CCCCC1)c1cc2ccccc2oc1=O | -32.6
20 | CCN1CCN(c2ccc(NC(=O)COc3ccc([N+](=O)[O-])cc3)cc2)CC1 | -54.3
21 | Cc1cccc(NC(=O)Cn2cnc3c(cnn3-c3ccc(F)cc3)c2=O)c1C | 2.99
22 | C=CCc1cccc2cc(C(=O)NC)c(=O)oc12 | -5.8

Row | Structure (SMILES) | hERG current change (%, negative = inhibition) at 10uM [%]
23 | Cc1cc(C(=O)N2CCC(CO)(Cc3cccc(C(F)(F)F)c3)CC2)n[nH]1 | -49.4
24 | COc1cc(CNCc2ccccn2)ccc1OCc1ccc(Cl)c(Cl)c1.Cl | -51.2
25 | O=C(N/C(=C\c1ccc([N+](=O)[O-])cc1)C(=O)N1CCCCC1)c1ccco1 | -70.3
26 | O=C(NCc1ccccc1)c1ccc(CS(=O)(=O)Cc2ccccc2F)o1 | -5.62
27 | O=C(CO)N/N=C/c1ccccc1F | 19.1
28 | OC(COc1ccc2ccccc2c1)CN1CCN(c2ccc(F)cc2)CC1 (centres unmarked) | -28
29 | Cn1c(SCC(=O)N2CCOCC2)nnc1-c1ccc2ncccc2c1 | 15.4
30 | O=C(c1cc(N2C(=O)C3C4CCC(C4)C3C2=O)ccc1Cl)N1CCCCCC1 (centres unmarked) | 3.82
31 | C=CCn1c(NC(=O)c2ccc(C)cc2)nc2ccccc21 | 6.35
32 | Cc1nc2c3cc(F)ccc3n(Cc3ccccc3F)c2s1 | -5.77
33 | Cc1cc(Nc2c(C)n(C)n(-c3ccccc3)c2=O)c2ccccc2n1 | -20.3
34 | O=C(c1cccc(S(=O)(=O)NCCOc2ccccc2)c1)N1CCN(c2ncccn2)CC1 | -37.6
35 | CCOC(=O)c1cc(-c2ccc(OC)cc2)nn1-c1ccc(C(=O)O)cc1 | 16.3
36 | CC(C)NC(=O)C1CCN(C2CCN(Cc3nc(C(C)C)cs3)CC2)CC1 | -49.5
37 | COc1cccc(CN2CCCC(CNC(=O)c3ccc(F)cc3)C2)c1OC (centres unmarked) | -49.1
38 | Cc1c(C(=O)N2CCC(n3nccc3NC(=O)C3CC3)CC2)[nH]c2ccc(Cl)cc12 | -59.4
39 | COC(c1ccccc1)c1nnc(CCC(=O)NC2C3CC4CC(C3)CC2C4)o1 (centres unmarked) | -3.85
40 | CCOC(=O)N1CCC(NC(=O)CS(=O)Cc2nc(-c3ccc(C)cc3)oc2C)CC1 (centres unmarked) | -2.4
41 | CC(=O)c1cccc(CN2CCN(CCc3ccccc3)C(CCO)C2)c1 (centres unmarked) | -53.3
42 | CSc1nnc(CNS(=O)(=O)c2ccc(F)cc2)n1C | 19.7
43 | CCOC(=O)c1sc(/S(C)=N\S(=O)(=O)c2cccc(Cl)c2)c2c1CCC=C2 (centres unmarked) | -51.9
44 | Cc1ccc(NC(=O)Cn2ccsc2=N)c([N+](=O)[O-])c1.Cl | 35.1
